Measurements as given in ChEMBL document CHEMBL3988442, “University of Dundee, Small-Polar-MMV Screening Library” (2021).
In all, about 48,000 compounds went through this assay and about 13,000 (27%) showed an effect of 50% or more. This is one part of the list.

System: Wolbachia pipientis
Test: Anti-Wolbachia Cell-Based Screen
Type: functional
Set-up: scale not given: in the data most compounds retested in dose-response had high values
Details: 5 µM

SMILES | Percent Effect
COc1ccc2c(c1)CCN(CCC(=O)O)CC2 | -10.19%
CCN1CCCC(O)(CNCc2ccncc2)C1 (stereo not given) | 6.912%
CN(Cc1noc(C2CC2)n1)C1CCN(CC(=O)N2CCOCC2)C1 (stereo not given) | 87.19%
CS(=O)(=O)N1CCN(C(=O)CCC2CCCO2)CC1 (stereo not given) | 1.133%
COC(=O)CNC(=O)N1CCN(c2nc3ccccc3n2C)CC1 | 124.8%
Cc1cccc(CN2CCCC3(CCN(c4cccnc4)C3=O)C2)n1 (stereo not given) | -4.562%
CC(C)c1nc(C2CCCN(c3nccc(C(F)(F)F)n3)C2)no1 (stereo not given) | 4.176%
COc1cccc(N2CC3(CCN(Cc4nccn4C)C3)CC2=O)c1.O=C(O)C(F)(F)F (stereo not given) | 13.06%
CCN(CC(=O)NC)C(=O)c1csc(Cc2ccccc2)n1 | -20.14%
O=C(NCc1ccco1)[C@@]12CCO[C@@H]1CCN(CC1CCOCC1)C2.O=C(O)C(F)(F)F | -4.272%
COc1cccc(CC(=O)N2CCC(O)(C(F)(F)F)C2)c1 (stereo not given) | -3.145%
Cc1ncsc1CN1CC[C@](C)(O)[C@@H](Oc2cccc(F)c2)C1 | 111.6%
CN1C(=O)[C@H]2CC[C@@H]1CN(C(=O)c1csc(Cc3ccccc3)n1)C2 | -11.33%
CCc1csc(CCNC(=O)CC2CCN(C(C)C)CC2)n1 | 8.427%
COc1ccc2[nH]cc(C(=O)N3C[C@@H](O)[C@H](NS(C)(=O)=O)C3)c2c1 | 146.2%
O=C(NCCn1ccnc1)NCc1ccc(N2CCCCCC2)nc1 | 15.34%
CCOc1ccccc1C(CC(=O)N(C)c1ccccc1)NC(C)=O (stereo not given) | 3.437%
Cn1ccc(C(=O)N2CCC(Cc3cccc4cccnc34)C2)n1 (stereo not given) | -6.832%
NCc1ccnc(Oc2ccc(F)cc2)c1 | 111.3%
O=C(O)C1(Cc2ccc(F)cc2F)CCCN(Cc2ccncc2)C1 (stereo not given) | 1.95%
COc1c(F)cccc1C(=O)N(C)Cc1nc(-c2ccccn2)no1 | -5.196%
CCS(=O)(=O)N1CCC(c2nnc(CN3CCCC3)n2C2CC2)CC1 | -2.411%
O=C(c1csnn1)N1CCc2ccccc21 | 9.308%
Cc1ncnc(N2CCCN(c3nc4ccccc4s3)CC2)c1C | -5.721%
Cc1nn(C)c(C)c1CCC(=O)NCc1cccnc1OC1CCCC1 | 8.443%

SMILES | Percent Effect
CC(c1ccon1)N(C)C(=O)C1CCN(CC(N)=O)CC1 (stereo not given) | -6.665%
O=C(O)C(F)(F)F.O=C1CCCN1Cc1nnc2n1CCCN(Cc1ccco1)C2 | 117.6%
Cc1nc(C)n(CC2CN(c3nnc(C)c(C)c3C#N)CCO2)n1 (stereo not given) | -9.439%
CNC(=O)NC(=O)CN1CCCN(CC(F)(F)F)CC1 | 5.4%
CCn1cc(C(=O)N2CCOC(c3nc(-c4cccs4)no3)C2)cn1 (stereo not given) | 116.8%
CC(=O)N1CCC(NS(=O)(=O)c2cccnc2)CC1 | 4.265%
CNc1ccnc(N2C[C@@H](C)[C@](O)(C3CCC3)C2)n1 | -0.8884%
Cc1nccn1C1CCCN(C(=O)Cn2ccc(=O)n(C)c2=O)C1 (stereo not given) | -5.053%
Cc1cnn(CC2CCCN2C(=O)c2sccc2-n2cnnn2)c1 (stereo not given) | 107.4%
COc1ccc(CCNC(=O)NC2CC(=O)N(c3ccccc3)C2)cc1 (stereo not given) | 13.52%
Cl.c1cncc(CNCc2cccs2)c1 | 109.5%
Cc1nn(C)c(C)c1C1CCCN1Cc1cn2ccsc2n1 (stereo not given) | 7.69%
O=c1cc(-c2ccncc2)nc(-c2ccc(CN3CC[C@H](O)C3)cc2)[nH]1 | 9.166%
Cn1c(C(F)(F)F)nn(CCNC(=O)Nc2ccccc2F)c1=O | 4.89%
N#CC1(C(=O)N2CCN(Cc3ccon3)CC2)CCC1 | -11.71%
Nc1nc2nc(C3CCCN(C(=O)c4cncs4)C3)ccc2s1 (stereo not given) | 108.5%
NC(=O)c1cc(-c2cccc(C(=O)O)c2)cs1 | 7.533%
COc1cccc(NC(=O)Cc2c(C)nc3c(c2C)c(=O)[nH]n3C)c1 | 0.5633%
COc1ccc(F)cc1CSCC(=O)N(C)CCC#N | -1.773%
Cc1cnc(CN2CCC(N(C)Cc3noc(C4CC4)n3)C2)o1 (stereo not given) | 113%
O=C(O)C(F)(F)F.O=C(O)C(F)(F)F.c1cnc(N2CC[C@@H](N3CCOCC3)[C@@H]2Cc2ccncc2)nc1 | -7.245%
Cn1cc(C(=O)CC2CCCN2C(=O)c2ccc3[nH]ncc3c2)cn1 (stereo not given) | -6.365%
CNC(=O)C1Cc2ccccc2CN1CCC#N (stereo not given) | -3.828%
Cc1cc(C)cc(C2(C(=O)NC(C)Cn3ccnc3)CC2)c1 (stereo not given) | -3.779%
Cc1cc(-c2nn(C)c(Cl)c2CN2CCOCC(O)C2)no1 (stereo not given) | 7.686%
